The values below come from PubChem BioAssay.

The source made the active and inactive calls.

The subject of assay [1] is Wnt5a (protein binding on small-molecule microarray). Description: small molecules binding Wnt5a protein – biophysical, small-molecule microarray, 635/667 nm fluorescence, primary screen (AID 1142).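 Further: fluorescence read at 667 nm with signal to noise per printed feature.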 As to conditions: 635 nm fluorescence, higher = more signal.
Assay [2] can be described thus: ATP-based viability of Huh7 replicon cells – cell-based, CellTiter-Glo luminescence, basal, 48 h, cytotoxicity control for HCV replication inhibitor project, primary screen (AID 1143).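 Further: Huh7 hepatoma cells carrying a hepatitis C replication reporter with no stimulus; test concentration not given here.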 The following applies: higher = more signal, called active from +8 up or from −8 down. Background: Replicon systems follow genome replication, usually without infectious particles.
Assay [3] can be described thus: basal CRE-LacZ reporter activity in PC12 – cell-based, unstimulated, primary screen (AID 1145). As to conditions: no forskolin, luminescence, 4.5 h, higher = more signal, called active from +8 up or from −8 down.
Assay [4] in a line: forskolin-driven CRE-LacZ activity in PC12 – cell-based, CRE-LacZ reporter, forskolin-stimulated, primary screen (AID 1146).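 Further: PC12 cells with 6xCRE LacZ reporter stimulated by forskolin 10 µM; beta-galactosidase reporter signal reflecting CREB driven transcription.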 The following applies: luminescence, 4.5 h, higher = more signal, called active from +8 up or from −8 down.
Assay [5] deals with Streptavidin (Streptomyces avidinii) (UniProt P22629). As to the kind of experiment: compounds binding control protein streptavidin – biophysical, small-molecule microarray, 635/667 nm fluorescence, artefact control for SMM compound annotation, primary screen (AID 1147).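 Further: signal reflects streptavidin binding to arrayed compounds as a control protein.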 As to conditions: higher = more signal.
Streptavidin (Streptomyces avidinii), sequence (P22629 whole entry, looked up): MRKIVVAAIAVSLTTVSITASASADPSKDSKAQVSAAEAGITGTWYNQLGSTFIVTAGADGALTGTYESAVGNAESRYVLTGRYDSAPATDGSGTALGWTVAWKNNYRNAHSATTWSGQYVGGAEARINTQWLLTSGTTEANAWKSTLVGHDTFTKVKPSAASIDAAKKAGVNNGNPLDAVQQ
Assay [6] in a line: probe aInhba binding on compound microarray – biochemical, small-molecule microarray, 635/667 nm fluorescence, primary screen (AID 1148).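 Further: score merges 667nm spot fluorescence with signal-to-noise for antibody binding to printed compounds.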 As to conditions: higher = more signal.
Assay [7] has as its target Torsin-1A (Homo sapiens) (UniProt O14656). As to the kind of experiment: TOR1A wild-type binding on microarray – cell lysate, small-molecule microarray, lysate, 635/667 nm, primary screen (AID 1149). As to conditions: COS7 hTOR1A-WT lysate, 635 nm fluorescence, higher = more signal.
Assay [8] shares this target. Description: torsin A mutant lysate binding on microarrays – cell lysate, small-molecule microarray, COS7 lysate, 635/667 nm fluorescence, primary screen (AID 1150).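 Further: score pools 667 nm emission and signal to noise measuring lysate protein binding.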 The following applies: COS7 hTOR1A mutant lysate, 635 nm fluorescence, higher = more signal.
Assay [9] deals with Sonic hedgehog protein (Shh). Description: Sonic hedgehog microarray binding compounds – biochemical, small-molecule microarray, 635/667 nm fluorescence, primary screen (AID 1151).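 Further: Shh protein binding to compounds spotted on small-molecule microarray slides; score combines spot fluorescence intensity with signal-to-noise across triplicate slides.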 The following applies: 635 nm fluorescence, higher = more signal.
A short description of assay [10]: optical density shifts of acrAB sulA E. coli – strain DRC41, OD650, 48 h, E. coli filamentation inducer project, primary screen (AID 1152).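 Further: E. coli MC1000 strain DRC41 lacking acrAB efflux pump and sulA.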 The following applies: higher = more signal, called active from +8 up or from −8 down.
Assay [11] is described as follows: probe aLefty1 binding on compound microarray – biochemical, small-molecule microarray, 635/667 nm fluorescence, primary screen (AID 1153).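 Further: score merges spot fluorescence with signal-to-noise ratio from the scanned slide images.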 As to conditions: higher = more signal.
Assay [12] in a line: plasmodial surface anion channel blockers, osmotic lysis – cell-based, P. falciparum Indochina, OD700, 1 h, primary screen (AID 1154). As to conditions: P. falciparum Indochina infected RBC osmotic lysis, higher = more signal, called active from +8 up or from −8 down.
Assay [13] in a line: plasmodial surface anion channel blockers, osmotic lysis – cell-based, P. falciparum Indochina, OD700, 2 h, primary screen (AID 1155).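 Further: lysis reports solute entry through the parasite surface anion channel PSAC.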 The following applies: P. falciparum Indochina infected erythrocytes, higher = more signal, called active from +8 up or from −8 down.
Assay [14] is described as follows: changes in parasitized red cell lysis, either direction – P. falciparum Indochina, OD700, 3 h, PSAC antagonist project, primary screen (AID 1156). The following applies: P. falciparum-infected erythrocytes, osmotic lysis, higher = more signal, called active from +8 up or from −8 down.
Assay [15] can be described thus: plasmodial surface anion channel blockers, osmotic lysis – cell-based, P. falciparum Indochina, OD700, 18 h, primary screen (AID 1157). As to conditions: P. falciparum Indochina infected erythrocytes, osmotic lysis OD700, 18 h; higher = more signal, called active from +8 up or from −8 down.
Assay [16] can be described thus: S6 kinase pathway phospho-S6 level changes – cell-based, A549, cytoblot, luminescence, serum-stimulated, primary screen (AID 1158).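 Further: serum-stimulated A549 lung adenocarcinoma cells; signal is phosphorylated S6 detected by cytoblot immunostaining with HRP secondary.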 As to conditions: 5 h, higher = more signal.
Assay [17] concerns the target NADPH oxidase 2 (Homo sapiens) (UniProt P04839). Description: compounds shifting NOX2 Amplex Red fluorescence – cell-based, HEK293-NOX2, PMA-stimulated, NOX inhibitor project, primary screen (AID 1159). Further: test concentration not given here. As to conditions: 45 min, higher = more signal, called active from +8 up or from −8 down.
Assay [18] has as its target NADPH oxidase 4 (Homo sapiens) (UniProt Q9NPH5). As to the kind of experiment: compounds shifting NOX4 Amplex Red fluorescence – cell-based, HEK293-NOX4, tetracycline-induced, NOX inhibitor project, primary screen (AID 1160). As to conditions: HEK293-NOX4, Amplex Red H2O2 fluorescence, 45 min; higher = more signal, called active from +8 up or from −8 down.
Assay [19] concerns the target NADPH oxidase 5 (Homo sapiens) (UniProt Q96PH1). As to the kind of experiment: compounds shifting NOX5 Amplex Red fluorescence – cell-based, HEK293-NOX5, NOX inhibitor project, primary screen (AID 1161). The following applies: HEK293-NOX5, ionomycin, 45 min, higher = more signal.
The nature of assay [20]: compound effects on lung adenocarcinoma cell viability – A549, calcein-AM fluorescence, 48 h, basal, profiling panel (AID 1162). Further: test concentration not given here. As to conditions: higher = more signal.

NADPH oxidase 2 (Homo sapiens), sequence (P04839 whole entry, looked up): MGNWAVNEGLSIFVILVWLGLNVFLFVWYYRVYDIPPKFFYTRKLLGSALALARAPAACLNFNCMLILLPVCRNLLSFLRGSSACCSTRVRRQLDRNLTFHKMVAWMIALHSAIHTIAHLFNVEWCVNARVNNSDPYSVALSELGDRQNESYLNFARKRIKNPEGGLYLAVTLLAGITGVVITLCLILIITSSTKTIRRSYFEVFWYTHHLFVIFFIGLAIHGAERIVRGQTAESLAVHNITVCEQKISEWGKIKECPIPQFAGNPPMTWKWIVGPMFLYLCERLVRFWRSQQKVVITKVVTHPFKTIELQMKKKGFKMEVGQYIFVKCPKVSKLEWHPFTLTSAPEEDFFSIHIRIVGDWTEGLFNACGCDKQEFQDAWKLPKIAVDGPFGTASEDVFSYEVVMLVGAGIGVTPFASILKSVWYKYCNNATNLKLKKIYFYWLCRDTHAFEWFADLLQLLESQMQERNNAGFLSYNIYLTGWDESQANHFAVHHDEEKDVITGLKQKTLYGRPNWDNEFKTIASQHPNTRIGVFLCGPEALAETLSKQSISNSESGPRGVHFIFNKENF
NADPH oxidase 5 (Homo sapiens), sequence (Q96PH1 whole entry, looked up): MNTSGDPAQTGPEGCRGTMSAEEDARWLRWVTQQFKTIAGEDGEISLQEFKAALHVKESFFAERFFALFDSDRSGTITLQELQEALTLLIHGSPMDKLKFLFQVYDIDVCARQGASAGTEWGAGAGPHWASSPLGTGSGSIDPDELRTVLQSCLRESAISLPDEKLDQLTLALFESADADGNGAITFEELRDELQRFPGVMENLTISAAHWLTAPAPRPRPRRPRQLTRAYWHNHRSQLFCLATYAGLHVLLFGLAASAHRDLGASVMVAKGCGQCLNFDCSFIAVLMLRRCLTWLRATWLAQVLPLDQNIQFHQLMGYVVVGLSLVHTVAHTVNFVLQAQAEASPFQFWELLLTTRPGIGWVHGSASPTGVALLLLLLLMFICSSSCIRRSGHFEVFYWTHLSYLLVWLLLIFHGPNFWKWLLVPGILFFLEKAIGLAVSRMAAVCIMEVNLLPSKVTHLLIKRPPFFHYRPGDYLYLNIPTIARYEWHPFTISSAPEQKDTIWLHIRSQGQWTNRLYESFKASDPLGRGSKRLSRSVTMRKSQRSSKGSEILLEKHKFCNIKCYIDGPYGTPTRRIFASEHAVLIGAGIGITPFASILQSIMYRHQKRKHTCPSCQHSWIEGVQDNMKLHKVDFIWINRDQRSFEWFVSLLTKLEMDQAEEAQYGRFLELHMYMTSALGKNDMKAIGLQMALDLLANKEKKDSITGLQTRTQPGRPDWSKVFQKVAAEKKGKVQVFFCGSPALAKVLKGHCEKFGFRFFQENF
Torsin-1A (Homo sapiens), sequence (O14656 whole entry, looked up): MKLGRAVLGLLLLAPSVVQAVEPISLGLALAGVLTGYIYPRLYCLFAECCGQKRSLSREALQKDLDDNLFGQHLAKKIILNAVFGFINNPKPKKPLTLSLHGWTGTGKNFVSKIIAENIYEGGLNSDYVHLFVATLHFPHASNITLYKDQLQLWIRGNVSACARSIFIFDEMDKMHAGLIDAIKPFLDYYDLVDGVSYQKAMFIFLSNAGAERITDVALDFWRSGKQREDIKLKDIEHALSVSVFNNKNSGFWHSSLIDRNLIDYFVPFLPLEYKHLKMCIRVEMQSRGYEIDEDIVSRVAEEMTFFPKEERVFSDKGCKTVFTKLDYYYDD
NADPH oxidase 4 (Homo sapiens), sequence (Q9NPH5 whole entry, looked up): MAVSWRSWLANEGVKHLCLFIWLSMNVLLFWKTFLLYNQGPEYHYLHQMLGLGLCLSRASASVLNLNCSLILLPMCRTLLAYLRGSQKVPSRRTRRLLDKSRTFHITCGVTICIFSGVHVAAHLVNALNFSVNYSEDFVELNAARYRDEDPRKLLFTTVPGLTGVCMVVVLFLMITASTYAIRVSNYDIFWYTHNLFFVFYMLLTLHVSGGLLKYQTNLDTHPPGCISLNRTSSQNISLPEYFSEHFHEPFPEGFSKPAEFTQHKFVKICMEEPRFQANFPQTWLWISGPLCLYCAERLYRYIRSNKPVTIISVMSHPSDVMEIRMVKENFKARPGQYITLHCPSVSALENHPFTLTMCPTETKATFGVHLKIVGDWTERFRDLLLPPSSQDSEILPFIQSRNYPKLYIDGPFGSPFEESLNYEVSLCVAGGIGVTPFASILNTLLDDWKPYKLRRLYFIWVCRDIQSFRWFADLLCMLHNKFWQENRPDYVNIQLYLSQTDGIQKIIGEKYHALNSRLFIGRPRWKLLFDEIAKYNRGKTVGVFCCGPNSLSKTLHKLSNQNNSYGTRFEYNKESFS

Regarding `C=CCC(OC(C)=O)[C@@H]1[C@@H](N(Cc2cccc3ccccc23)C(=O)c2cccc3ccccc23)c2cc(OCCCO)ccc2N1C(=O)Cc1ccc(OC)cc1` (stereo not given in full), the composite z-score in [1] was -0.0589; in assay [5], 0.228; in [6], -0.179; in [7] it was -0.0507; in assay [8], 0.274; in [9], 0.234. Moreover, in assay [11], the composite z-score amounted to 0.0945. Moreover, the z-score in assay [2] was -3.55 (inactive); in assay [3] it was 1.47 (inactive); in assay [4], -0.876 (inactive); in assay [10], 2.86 (inactive); in assay [12] it was 2.59 (inactive); in assay [13], -0.227 (inactive). In addition, the z-score was -0.0889 (inactive) in [14]; -0.618 (inactive) in [15]; 1.5 in [16]; 0.295 (inactive) in [17]; -0.783 (inactive) in assay [18]; 1.46 in assay [19]. The z-score in assay [20] was 0.725.
In the case of `CC(C)C[C@@H]1NC(=O)[C@@]23C(=O)N[C@@H](Cc4ccccc4)C2[C@H](C)[C@@]2(C)O[C@H]2C3/C=C/CC/C=C/CNC(=O)[C@@H](C)NC1=O` (stereo not given in full), the composite z-score is 0.298 in [1]; 0.0315 in assay [5]; -0.16 in [6]; 0.418 in assay [7]; -0.0123 in assay [8]; 1.78 in assay [9]. The composite z-score in [11] was -0.0984. Further, the z-score in assay [2] is -2.4 (inactive); in assay [3] it was 2.03 (inactive); in assay [4], -1.16 (inactive); in assay [10], 2.61 (inactive); in assay [12] it was 1.31 (inactive); in assay [13], 0.548 (inactive). The z-score in [14] is 0.224 (inactive); in assay [15], 0.5 (inactive); in [16] it was 0.595; in assay [17] it was 0.649 (inactive); in assay [18], 0.24 (inactive); in assay [19] it was -0.181. The z-score in assay [20] was 0.421.
Consider `O=C1O[C@H](c2ccccc2)[C@H](c2ccccc2)N2[C@H]1[C@@H](C(=O)NC[C@H](O)c1ccccc1)[C@]1(C(=O)Nc3ccc(C#CC4(O)CCCCCC4)cc31)[C@H]2c1ccc(O)cc1`, for which the composite z-score came out at 0.195 in assay [1]; 0.26 in [5]; 0.0377 in [6]; 0.704 in assay [7]; 1.02 in assay [8]; 1.27 in assay [9]. In addition, in assay [11], the composite z-score worked out at 0.0495. Also, the z-score in assay [2] is -2.13 (inactive); in [3], -0.0607 (inactive); in assay [4], -0.58 (inactive); in assay [10], 1.46 (inactive); in assay [12], 0.519 (inactive); in [13], 0.447 (inactive). In addition, the z-score in [14] is 0.001 (inactive); in assay [15], -0.181 (inactive); in assay [16], 0.381; in [17] it was 1.68 (inactive); in [18], 0.753 (inactive); in assay [19], 1.58. Further, in assay [20], the z-score was 0.97.
Regarding `COc1ccc([Si](C)(C)[C@H]2[C@H](CC(=O)N(CCO)Cc3ccccc3)O[C@@]3(C(=O)N(Cc4ccc(N5CCC5=O)cc4)c4ccccc43)[C@@H]2C)cc1`, the composite z-score is -0.161 in assay [1]; -0.161 in assay [5]; -0.128 in assay [6]; 0.162 in [7]; 0.294 in assay [8]; 0.407 in [9]. In assay [11], the composite z-score was -0.188. Besides, the z-score in [2] was -2.68 (inactive); in assay [3], 1.82 (inactive); in [4], -0.316 (inactive); in [10], 1.33 (inactive); in [12] it was 27.1 (active); in assay [13], 21.7 (active). Besides, the z-score is 0.241 (inactive) in [14]; 2.17 (inactive) in assay [15]; 1.39 in assay [16]; 0.946 (inactive) in [17]; 1.25 (inactive) in [18]; 2.96 in assay [19]. Moreover, the z-score in assay [20] was -0.0126.
